Out of some 5,600 compounds screened, about 4,100 (73%) were called active. About 4% were inconclusive and are not listed. The set was probably picked from earlier hits. Not all results are given here. A number with no mark means an inactive call.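 The calls were made as follows: active = mean replicate inhibition above about 95% and at least 55% of replicates individually reaching it (limit read from the data); inconclusive = only one of the two criteria is met; inactive = neither criterion is met.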
Assay: T. cruzi intracellular proliferation inhibitors, confirmation, cell-based, NIH3T3 host, beta-gal parasite, luminescence, cherry-pick (AID 651739)
Details: T. cruzi beta-gal in NIH3T3, GalScreen luminescence, 90 h; at 8.35 µM; hits give high values

Row | SMILES | inhibition
1 | C[C@H]1CN([C@@H](C)CO)C(=O)Cc2cc(NC(=O)Cc3cn(C)c4ccccc34)ccc2O[C@@H]1CN(C)Cc1ccccc1 | 77.4%
2 | C[C@H]1CN([C@@H](C)CO)C(=O)c2ccccc2-c2ccccc2CO[C@@H]1CN(C)S(=O)(=O)c1ccc(C(F)(F)F)cc1 | 99.2% (active)
3 | C[C@@H]1CCCCO[C@@H](CN(C)Cc2ccc(Cl)c(Cl)c2)[C@H](C)CN([C@H](C)CO)C(=O)c2cc(NC(=O)Nc3ccc(F)cc3)ccc2O1 | 88.5%
4 | CCCN(C)C[C@H]1Oc2cc(C#CC3CCCC3)ccc2S(=O)(=O)N([C@H](C)CO)C[C@@H]1C | 105% (active)
5 | C[C@H](CO)N1C[C@H](C)[C@@H](CN(C)C(=O)C2CCCCC2)Oc2cc(-c3ccccc3)ccc2S1(=O)=O | 107% (active)
6 | CCS(=O)(=O)N1CCCCN2[C@@H](CO)[C@@H](c3ccc(-c4ccccc4)cc3)[C@@H]2C1 | 102% (active)
7 | C[C@H](CO)N1C[C@H](C)[C@H](CN(C)C(=O)Nc2cccc3ccccc23)Oc2ncc(C#Cc3ccccc3)cc2C1=O | 99.9% (active)
8 | C[C@@H]1CCCCO[C@H](CN(C)C(=O)Nc2cccc3ccccc23)[C@H](C)CN([C@H](C)CO)C(=O)c2cc(NS(=O)(=O)c3cccs3)ccc2O1 | 103% (active)
9 | N#C[C@@H]1[C@@H](c2ccccc2)[C@@H](CO)N1C(=O)Cc1ccccc1 | 78.3%
10 | CC(C)NC(=O)Nc1ccc2c(c1)C(=O)N([C@H](C)CO)C[C@H](C)[C@H](CN(C)C(=O)Nc1ccc(C(F)(F)F)cc1)OCCCC[C@@H](C)O2 | 110% (active)
11 | O=S(=O)(Cc1ccccc1)N1CCCCN2[C@@H](CO)[C@@H](c3ccc(-c4ccc(F)cc4)cc3)[C@@H]2C1 | 96.2% (active)
12 | C[C@@H]1CN([C@@H](C)CO)S(=O)(=O)c2ccc(C#Cc3ccc(F)cc3)cc2O[C@H]1CN(C)C(=O)NC1CCCC1 | 105% (active)
13 | C[C@@H]1CN([C@@H](C)CO)C(=O)c2cc(C#Cc3ccccc3)cnc2O[C@H]1CN(C)C(=O)c1ccccn1 | 101% (active)
14 | O=C(Nc1ccc(Cl)cc1)N[C@@H]1CC[C@@H](CCNC(=O)c2ccccc2F)O[C@H]1CO | 45.6%
15 | COc1cccc(S(=O)(=O)Nc2ccc3c(c2)[C@H]2C[C@H](CC(=O)NCc4ccc(Cl)cc4)O[C@H](CO)[C@H]2O3)c1 | 104% (active)
16 | COc1ccc(S(=O)(=O)N(C)C[C@H]2Oc3c(NC(=O)Nc4cccc5ccccc45)cccc3C(=O)N([C@@H](C)CO)C[C@H]2C)cc1 | 98.8% (active)
17 | C[C@@H]1CN([C@@H](C)CO)C(=O)Cc2cc(NC(=O)C3CCCCC3)ccc2O[C@@H]1CN(C)Cc1ccc(C(=O)Nc2ccccc2N)cc1 | 103% (active)
18 | CCC(=O)N1CC[C@@H]2[C@@H](CO)N(C)c3ccc(-c4cccc(OC)c4)cc3[C@@H]21 | 99.1% (active)
19 | C[C@@H]1CN([C@H](C)CO)C(=O)c2cc(C#CC3CCCCC3)cnc2O[C@@H]1CN(C)C(=O)NC1CCCC1 | 103% (active)

Row | SMILES | inhibition
20 | O=S(=O)(Cc1ccccc1)N1CCCCN2[C@@H](CO)[C@H](c3ccc(-c4cccnc4)cc3)[C@@H]2C1 | 97.7% (active)
21 | COCC(=O)N1CC[C@@H]2[C@@H](CO)Nc3ccc(-c4cccc(C#N)c4)cc3[C@@H]21 | 111% (active)
22 | C/C=C/c1ccc([C@H]2[C@H]3CN(S(=O)(=O)c4ccccc4)CCCCN3[C@H]2CO)cc1 | 105% (active)
23 | C[C@@H]1CN([C@H](C)CO)C(=O)c2cc(NC(=O)Nc3ccc(F)cc3)ccc2O[C@@H](C)CCCCO[C@@H]1CN(C)CC1CCCCC1 | 90.7%
24 | C[C@@H]1CN([C@@H](C)CO)C(=O)c2cc(NC(=O)C3CCCCC3)ccc2O[C@@H](C)CCCCO[C@H]1CN(C)Cc1ccncc1 | 97.3% (active)
25 | O=C(c1ccncc1)N1CCCCN2[C@H](CO)[C@H](c3ccc(-c4ccccc4)cc3)[C@H]2C1 | 105% (active)
26 | C[C@@H]1CN([C@@H](C)CO)S(=O)(=O)c2ccc(C#Cc3ccccc3)cc2O[C@@H]1CN(C)C(=O)Nc1ccccc1 | 103% (active)
27 | C[C@@H]1CCCCO[C@@H](CN(C)Cc2ccc(C(F)(F)F)cc2)[C@@H](C)CN([C@H](C)CO)C(=O)c2cc(NC(=O)Nc3ccccc3)ccc2O1 | 105% (active)
28 | COCC(=O)N1[C@H](CO)[C@@H](c2ccc(C#Cc3ccccc3F)cc2)[C@@H]1C#N | 107% (active)
29 | CN1c2ccc(-c3ccccc3)cc2[C@@H]2[C@@H](CCN2C(=O)c2ccncc2)[C@@H]1CO | 100% (active)
30 | C[C@H](CO)N1C[C@H](C)[C@H](CN(C)Cc2ccc(-c3ccccc3)cc2)Oc2ccc(NC(=O)Nc3ccc(F)cc3)cc2CC1=O | 110% (active)
31 | CC(C)C#Cc1ccc([C@H]2[C@H](CO)N3CCCCN(C(=O)NC(C)C)C[C@@H]23)cc1 | 103% (active)
32 | C[C@@H]1CN([C@@H](C)CO)C(=O)c2cc(NC(=O)Nc3ccc(C(F)(F)F)cc3)ccc2O[C@@H](C)CCCCO[C@H]1CN(C)C(=O)c1ccccc1 | 105% (active)
33 | CC(C)CC#Cc1ccc2c(c1)O[C@H](CN(C)C(=O)C1CC1)[C@@H](C)CN([C@@H](C)CO)S2(=O)=O | 111% (active)
34 | CN1C(=O)c2cc(NC(=O)Nc3ccccc3F)ccc2OC[C@H]2O[C@H](CC(=O)NCc3ccc(-c4ccccc4)cc3)CC[C@H]21 | 108% (active)
35 | C[C@H]1CN([C@@H](C)CO)C(=O)c2cccc(NS(=O)(=O)c3cn(C)cn3)c2O[C@@H]1CN(C)CC1CCCCC1 | 46.2%
36 | CC(C)CC#Cc1ccc2c(c1)O[C@H](CN(C)Cc1ccccc1F)[C@@H](C)CN([C@@H](C)CO)S2(=O)=O | 96.7% (active)
37 | CCC(=O)N1CCCCN2[C@H](C1)[C@@H](c1ccc(/C=C/c3ccccc3)cc1)[C@@H]2CO | 102% (active)
38 | CC(C)CC#Cc1ccc2c(c1)O[C@H](CN(C)Cc1ccncc1)[C@H](C)CN([C@H](C)CO)S2(=O)=O | 97.8% (active)

Source: PubChem BioAssay AID651739 (Broad Institute, 2012)
